# Data published in the supplement of paper PMC8728848.
# The sample as a whole holds a higher share of the strongest signals than the screen did.
# B1: CCL2 (Coprinopsis cinerea), B3GA02 (protein)
# chain: MDSPAVTLSAGNYIIYNRVLSPRGEKLALTYPGRQRTPVTVSPLDGSSEQAWILRSYDSNSNTWTISPVGSPNSQIGWGAGNVPVVLPPNNYVWTLTLTSGGYNIQDGKRTVSWSLNNATAGEEVSIGADATFSGRWVIEKV
# Columns and labels:
# Test in all cases: glycan array binding signal (z-score within array); higher = stronger binding
# Details in all cases: glycan notation: IUPAC condensed, linker removed
# [1] = molecular target: Fuc(a1-2)Gal(b1-3)[Fuc(a1-4)]GlcNAc(b1-2)Man(a1-3)[Fuc(a1-2)Gal(b1-3)[Fuc(a1-4)]GlcNAc(b1-2)Man(a1-6)]Man(b1-4)GlcNAc(b1-4)GlcNAc
# Outline: (§1)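 From the Consortium for Functional Glycomics database, 3228 arrays were curated, keeping only those whose protein sequence was available. Binding is given as a within-array Z-score averaged across arrays sharing a protein sequence and across linkers. Negative Z-scores can be read as non-binding.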
# [2] = molecular target: Fuc(a1-2)[GalNAc(a1-3)]Gal(b1-4)GlcNAc
# Outline: as §1
# [3] = molecular target: Fuc(a1-2)[GalNAc(a1-3)]Gal(b1-4)GlcNAc(b1-2)Man(a1-3)[GalNAc(a1-3)[Fuc(a1-2)]Gal(b1-4)GlcNAc(b1-2)Man(a1-6)]Man(b1-4)GlcNAc(b1-4)GlcNAc
# Outline: as §1
# [4] = molecular target: Fuc(a1-3)[Gal(b1-4)]GlcNAc
# Outline: as §1
# [5] = molecular target: Fuc(a1-3)[Gal(b1-4)]GlcNAc(b1-2)Man(a1-3)[Fuc(a1-3)[Gal(b1-4)]GlcNAc(b1-2)Man(a1-6)]Man(b1-4)GlcNAc(b1-4)GlcNAc
# Outline: as §1
# [6] = molecular target: Fuc(a1-3)[Gal3S(b1-4)]GlcNAc
# Outline: as §1
# [7] = molecular target: Fuc(a1-3)[GalNAc(b1-4)]GlcNAc
# Outline: as §1
# [8] = molecular target: Gal(a1-3)Gal(b1-4)[Fuc(a1-3)]GlcNAc(b1-2)Man(a1-3)[Gal(a1-3)Gal(b1-4)[Fuc(a1-3)]GlcNAc(b1-2)Man(a1-6)]Man(b1-4)GlcNAc(b1-4)GlcNAc
# Outline: as §1
# [9] = molecular target: Gal(b1-3)GalNAc(b1-4)Gal(b1-4)Glc
# Outline: as §1
# [10] = molecular target: Gal(b1-3)GlcNAc(b1-2)Man(a1-3)[Gal(b1-3)GlcNAc(b1-2)Man(a1-6)]Man(b1-4)GlcNAc(b1-4)[Fuc(a1-6)]GlcNAc
# Outline: as §1
# [11] = molecular target: Gal(b1-3)[Fuc(a1-4)]GlcNAc(b1-2)Man(a1-3)[Gal(b1-3)[Fuc(a1-4)]GlcNAc(b1-2)Man(a1-6)]Man(b1-4)GlcNAc(b1-4)[Fuc(a1-6)]GlcNAc
# Outline: as §1
# [12] = molecular target: Gal(b1-4)GlcNAc(b1-2)[Gal(b1-4)GlcNAc(b1-4)]Man(a1-3)[Gal(b1-4)GlcNAc(b1-2)Man(a1-6)]Man(b1-4)GlcNAc(b1-4)GlcNAc
# Outline: as §1
# Gal3S(b1-4)GlcNAc6S = molecular target: Gal3S(b1-4)GlcNAc6S
# Outline: as §1
# Gal4S(b1-4)GlcNAc = molecular target: Gal4S(b1-4)GlcNAc
# Outline: as §1
# [13] = molecular target: GlcNAc(b1-2)Man(a1-3)[GlcNAc(b1-2)Man(a1-6)]Man(b1-4)GlcNAc(b1-4)GlcNAc
# Outline: as §1
# [14] = molecular target: GlcNAc(b1-4)GlcNAc(b1-4)GlcNAc(b1-4)GlcNAc(b1-4)GlcNAc
# Outline: as §1
# Kdn(a2-3)Gal(b1-3)GlcNAc = molecular target: Kdn(a2-3)Gal(b1-3)GlcNAc
# Outline: as §1
# [15] = molecular target: Neu5Ac(a2-3)Gal(b1-3)GalNAc(b1-3)Gal(a1-4)Gal(b1-4)Glc
# Outline: as §1
# [16] = molecular target: Neu5Ac(a2-3)Gal(b1-4)GlcNAc(b1-6)[Neu5Ac(a2-3)Gal(b1-3)]GalNAc
# Outline: as §1
# [17] = molecular target: Neu5Ac(a2-3)Gal(b1-4)[Fuc(a1-3)]GlcNAc(b1-3)Gal
# Outline: as §1
# [18] = molecular target: Neu5Ac(a2-3)Gal(b1-4)[Fuc(a1-3)]GlcNAc(b1-3)Gal(b1-4)GlcNAc
# Outline: as §1
# [19] = molecular target: Neu5Ac(a2-3)Gal(b1-4)[Fuc(a1-3)]GlcNAc6S
# Outline: as §1
# [20] = molecular target: Neu5Ac(a2-3)Gal6S(b1-4)GlcNAc
# Outline: as §1
# [21] = molecular target: Neu5Ac(a2-6)Gal(b1-4)GlcNAc6S
# Outline: as §1
# [22] = molecular target: Neu5Ac(a2-8)Neu5Ac(a2-3)Gal(b1-4)Glc
# Outline: as §1
# [23] = molecular target: Neu5Ac(a2-8)Neu5Ac(a2-8)Neu5Ac(a2-8)Neu5Ac(a2-3)[GalNAc(b1-4)]Gal(b1-4)Glc
# Outline: as §1
# [24] = molecular target: Neu5Ac9Ac(a2-3)Gal(b1-3)GlcNAc
# Outline: as §1
# [25] = molecular target: Neu5Gc(a2-3)Gal(b1-3)GlcNAc
# Outline: as §1
binder,measurement,setting,value
B1,glycan array binding signal (z-score),[1],-0.067
same,glycan array binding signal (z-score),[2],-0.286
same,glycan array binding signal (z-score),[3],-0.269
same,glycan array binding signal (z-score),[4],0.752
same,glycan array binding signal (z-score),[5],3.53
same,glycan array binding signal (z-score),[6],-0.279
same,glycan array binding signal (z-score),[7],4.84
same,glycan array binding signal (z-score),[8],4.37
same,glycan array binding signal (z-score),[9],-0.293
same,glycan array binding signal (z-score),[10],-0.283
same,glycan array binding signal (z-score),[11],-0.19
same,glycan array binding signal (z-score),[12],-0.268
same,glycan array binding signal (z-score),Gal3S(b1-4)GlcNAc6S,-0.276
same,glycan array binding signal (z-score),Gal4S(b1-4)GlcNAc,-0.26
same,glycan array binding signal (z-score),[13],-0.257
same,glycan array binding signal (z-score),[14],-0.255
same,glycan array binding signal (z-score),Kdn(a2-3)Gal(b1-3)GlcNAc,-0.257
same,glycan array binding signal (z-score),[15],-0.278
same,glycan array binding signal (z-score),[16],-0.27
same,glycan array binding signal (z-score),[17],5.39
same,glycan array binding signal (z-score),[18],4.93
same,glycan array binding signal (z-score),[19],4.45
same,glycan array binding signal (z-score),[20],4.88
same,glycan array binding signal (z-score),[21],-0.205
same,glycan array binding signal (z-score),[22],-0.275
same,glycan array binding signal (z-score),[23],-0.286
same,glycan array binding signal (z-score),[24],-0.294
same,glycan array binding signal (z-score),[25],-0.282
